In all, about 85,000 compounds went through this assay and about 5,100 (6%) were called active. The entries come from a sample that favours actives as a whole. A number with no mark means an inactive call.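 Rule for the calls: active = viability at or below 40%; inactive = viability above 40%.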
Assay: proliferation blockers of H69AR lung cancer cells, primary screen, cell-based, human, 86K library (AID 598);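 note: multidrug resistant small cell line overexpressing MRP-1 efflux transporter; 100% = mean luminescence of untreated control wells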
Conditions: H69AR lung tumor viability, ATP luminescence, 72 h; at 10 µM; active compounds read low

Structure (SMILES) | viability
COc1ccc(Nc2cc(=O)oc3ccccc23)cc1 | 18.4% (active)
O=C(COc1ccc2ccccc2c1)N1CCN(C(=O)c2cccs2)CC1 | 74%
C/C(=N\NC(=O)c1ccc(C)cc1)C1C(=O)c2ccccc2C1=O | 78.5%
CCCOC(=O)c1[nH]c2c(c1C)C(=O)CC(c1cc(OC)c(OC)c(OC)c1)C2 (stereo unspecified) | 80.3%
Cc1cc(NC(=O)CN2CCCC(C)C2)n(-c2nc3ccccc3s2)n1 (stereo unspecified) | 62.1%
CCN(CC)C(=O)CSc1ncnc2c1cnn2-c1ccccc1 | 86.5%
O=C(Nc1ccc(F)c(Cl)c1)C1CCN(S(=O)(=O)c2cccnc2)CC1 | 71.8%
COC(=O)c1ccccc1NC(=O)CSc1nnnn1C | 95.3%
Cn1c(=O)n(C)c2cc(S(=O)(=O)N3CCCc4ccccc43)ccc21 | 21.1% (active)
Cc1c(CCO)c(=O)n(-c2ccccc2)n1S(=O)(=O)c1ccc(F)cc1 | 75.6%
CO/N=C(/CS(=O)(=O)c1ccc(Br)cc1)c1ccc(OC)cc1 | 31.4% (active)
O=C(NCCC1=CCCCC1)C1CCN(Cc2cnn(-c3ccccc3)c2-n2cccc2)CC1 | 26% (active)
CCOC(=O)c1ccc(N2C(=O)CC(N(C)Cc3ccccc3)C2=O)cc1 (stereo unspecified) | 93.7%
Cn1cnc([N+](=O)[O-])c1Nc1ccccc1O | 100%
COc1ccc(-c2nn(-c3ccccc3)cc2C(=O)Nc2nc(CC(C)=O)ns2)cc1 | 86.5%
O=C(COC(=O)c1n[nH]c2ccccc12)NCc1ccccc1 | 96.7%
COC(=O)c1ccccc1Oc1c(F)c(F)nc(N2CCOCC2)c1F | 67.1%
O=C(OC1CCCCC1=O)c1cccc(S(=O)(=O)NCc2ccccc2)c1 (stereo unspecified) | 68.2%
OC(COc1cccc(OCC(O)CN2CCCC2)c1)CN1CCCC1 (stereo unspecified) | 99.3%
O=C1C2N=NN(CC(=O)N3N=C(c4cccc5ccccc45)CC3c3ccccc3)C2C(=O)N1c1ccccc1 (stereo unspecified) | 70.5%
O=C(N/N=C/c1ccc(O)cc1)/C(=C/c1ccc([N+](=O)[O-])cc1)NC(=O)c1ccccc1 | 88.2%
COc1ccc(-c2cc(C(F)(F)F)nc(NCc3cccnc3)n2)cc1 | 92.9%
Cc1nc2ccc(C(=O)O)cc2[nH]1 | 91.7%
CCOc1ccccc1C(=O)NC1CC2CCCC(C1)N2Cc1ccccc1 (stereo unspecified) | 72.2%
CCOC(=O)N1CCN(C(c2cccnc2)c2ccc3cccnc3c2O)CC1 (stereo unspecified) | 35.2% (active)
C=C(C)CNC(=S)/N=c1\scc(C)n1CC | 91.2%

Structure (SMILES) | viability
CC1CCN(C(=O)c2cc3nc(C4CC4)cc(C(F)(F)F)n3n2)CC1 | 97.6%
COC(=O)CCSc1cc([N+](=O)[O-])cc2c1c(C1OCCS1)nn2-c1ccccc1 (stereo unspecified) | 98.2%
COCc1nc2ccccc2n1Cc1ccccc1Br | 98.2%
COc1cc(-c2nc(-c3ccncc3)no2)cc(OC)c1OC | 88.6%
COc1ccc(C)c(Cn2c(-c3nonc3N)nc3ccccc32)c1 | 21% (active)
CCC(C)c1ccc(O)c(/C=N/O)c1 (stereo unspecified) | 21.6% (active)
COC(=O)Nc1nc2ccc(Sc3ccccc3)cc2[nH]1 | 17.5% (active)
Cc1ccsc1C(C(=O)NC1CCCCC1)N(C(=O)Cc1cccs1)C1CC1 (stereo unspecified) | 25.5% (active)
CCOCCn1c(C(C)C)nc2ccccc21 | 102%
O=C(CN1C(=O)CC(c2ccccc2)=Nc2ccccc21)NC1CCCCC1 | 77.6%
O=C(CSCc1ccccc1)N1CCc2ccccc21 | 84.8%
Cc1ccc(NC(=O)CSCC(=O)N2CCOCC2)cc1 | 93.9%
O=[N+]([O-])c1ccc(Oc2ccc(F)cc2Br)c2ccncc12 | 17.6% (active)
O=C(Nc1ccc(Cl)cn1)Nc1cccs1 | 98.4%
COc1ccc(S(=O)(=O)N2CCC(C(=O)N3CCc4ccccc4C3)CC2)cc1OC | 88.7%
O=C(CN1CCCCC1)N1c2ccccc2Sc2ccc(C(F)(F)F)cc21 | 86.8%
COc1ccccc1C(c1nnnn1C(C)(C)C)N1CCN(Cc2ccccc2)CC1 (stereo unspecified) | 85.2%
CCOC(=O)Nc1sc(C(=O)N(C)C)c(C)c1C(=O)OCC | 84.2%
COc1ccc(CNCCCO)cc1OC | 111%
CC(=O)c1ccc(Oc2cc(C)nc(-n3nc(C)cc3C)n2)cc1 | 23.4% (active)
Cc1nnc(NC(=O)CCCOc2ccccc2)s1 | 93.8%
CCOC(=O)C1=C(CSc2nccn2C)NC(=O)NC1c1ccc(OC)cc1 (stereo unspecified) | 82.8%
CCOc1cccc(NC(=O)Cn2nc(-c3ccc4c(c3)OCCO4)ccc2=O)c1 | 69.3%
COC(=O)c1ccc(/C=N\n2c(C)nnc2C)cc1 | 99.6%
COCC(=O)Nc1ccc(Br)cc1 | 101%
Cc1cc(S(=O)(=O)NC2CCCCC2)ccc1OCC(=O)NCc1cccnc1 | 107%

Structure (SMILES) | viability
c1ccc2c(c1)C(=NC1CCCCC1)NC2=NC1CCCCC1 | 15.9% (active)
Oc1c(C(c2ccccn2)N2CCOCC2)ccc2cccnc12 (stereo unspecified) | 79.3%
COc1ccccc1N1CC(O)=C(c2nc3ccccc3s2)C1=N | 31.6% (active)
COc1cc2c(cc1OC)C(c1ccc(C)o1)CC(=O)N2 (stereo unspecified) | 85.8%
CCOc1ccc(S(=O)(=O)Nc2ccc(S(=O)(=O)Nc3cc(OC)ccc3OC)cc2)cc1 | 74.9%
FC(F)(F)c1nnc2ccc(N3CCN(c4ccccc4)CC3)nn12 | 92.5%
O=C(Nc1cccc(F)c1)c1ccc(S(=O)(=O)N2CCCC2)cc1 | 84.8%
O=C(NC1CCCCC1)n1c(=O)oc2cc(S(=O)(=O)N3CCCCC3)ccc21 | 60.7%
Cc1c(NC(=O)CSc2cccc3cccnc23)c(=O)n(-c2ccccc2)n1C | 0.71% (active)
CCCNC(=O)CN(Cc1ccccc1F)S(=O)(=O)c1ccc(C)cc1 | 98.5%
COc1cccc(OCC(O)CN2CCN(CCO)CC2)c1 (stereo unspecified) | 96.9%
CC(=O)c1cccc(NC(=O)N2CCCC2C(=O)NCCc2ccccc2)c1 (stereo unspecified) | 91.7%
CCOc1ccc(Cn2nnc(C(=O)Nc3ccc(OC)cc3OC)c2N)cc1 | 76.9%
Cc1ccc(C(=O)NCC2CCCO2)o1 (stereo unspecified) | 93.7%
CC(=O)CCS(=O)(=O)c1ccc(C)c(C)c1 | 1.25% (active)
Cn1c(=N)n(CC(O)c2ccccc2)c2ccccc21 (stereo unspecified) | 80.7%
O=S(=O)(Cc1cc(Sc2ccccc2)nc(-c2ccccc2)n1)c1ccccc1 | 84.3%
Cc1cccc(NC(=O)N(Cc2cc3cc(C)cc(C)c3[nH]c2=O)CC2COCCO2)c1 (stereo unspecified) | 47%
c1nnc2c3c4c(sc3ncn12)CCC4 | 39% (active)
CCOC(=O)c1c(NC(=O)CSc2nnc(CNc3ccc(C)cc3C)o2)sc(C)c1C | 92.8%
CCc1c(C)nc2cc(-c3cccs3)[nH]n2c1=O | 91.8%
Cc1ccc(S(=O)(=O)N2CCN(S(=O)(=O)N3CCOCC3)CC2)cc1 | 93.1%
COC(=O)c1c(C)c(C)nc(N)c1C#N | 98.1%
COC(=O)C1=C(C(=O)OC)C2(OC1c1ccc(Br)cc1)C(=O)c1ccccc1C2=O (stereo unspecified) | 106%
COC(=O)C1=C(C(=O)c2ccc(C)cc2)C(c2ccccc2)n2nnnc2N1 (stereo unspecified) | 93.9%
Cc1ccc(C)c(NC2=NCC(=O)N2c2ccc3c(c2)OCCO3)c1 | 100%

Structure (SMILES) | viability
COc1ccccc1Nc1nc(N)nc(CN(C)C2CCCCC2)n1 | 87.4%
O=C(Oc1ccccc1C(=S)N1CCCCC1)c1cc([N+](=O)[O-])cc([N+](=O)[O-])c1 | 94.3%
COc1ccc(C(=O)OCC(=O)NCC2CCCCC2)cc1S(=O)(=O)N1CCCc2ccccc21 | 72.3%
COc1ccccc1NC1=NC(c2ccc(Cl)cc2)N=C(N)N1 (stereo unspecified) | 19.5% (active)
Cc1cc(NC(=O)Nc2ccccc2)n(-c2ccccc2)n1 | 92.7%
CCCCn1c(SCc2ncc(-c3ccccc3)o2)nc2cc(S(N)(=O)=O)ccc21 | 14% (active)
Fc1ccc(-n2c(Cc3ccccc3)nnc2SCc2nc(-c3ccc(Cl)cc3)no2)cc1 | 90.9%
O=C(Cn1nc(C(F)(F)F)c2c1CCC2)NCc1ccc(F)cc1 | 104%
CC(C)c1nc(N2CCOCC2)c(C#N)c2c1COC(C)(C)C2 | 79.6%
O=C(Nc1cc2ccccc2oc1=O)C1CCCCC1 | 98.1%
COc1cccc(OCC(=O)Nc2ccccc2C(N)=O)c1 | 85.5%
COc1ccc(-n2c(C)csc2=S)cc1 | 86.6%
CCCn1c(C)cc(C(=O)COC(=O)c2c(C)nn(-c3ccccc3)c2C)c1C | 100%
Cc1nc(NC(=O)CN(C)S(=O)(=O)c2ccc(Cl)cc2)sc1C | 61.4%
N#CCSc1nc2c(c(=O)n1Cc1ccccc1)C1(CCCC1)Cc1ccccc1-2 | 80.7%
O=S(=O)(NN=C1CCCCCCC1)c1ccc(Br)cc1 | 88.9%
O=S(=O)(c1ccc(Br)cc1)n1ccc2ccccc21 | 8.36% (active)
COc1ccc(OC)c(-n2cc3c(=O)n(C)c(=O)n(C)c3c2)c1 | 29.6% (active)
CCOc1ccc2[nH]c(=O)c(CN(Cc3nnnn3Cc3ccccc3)CC3CCCO3)cc2c1 (stereo unspecified) | 34.3% (active)
CCOc1ccc(S(=O)(=O)NCC2CCCO2)cc1 (stereo unspecified) | 97%
O=C(CSC1=Nc2ccccc2C2=NC(CC(=O)NCc3ccco3)C(=O)N12)NCc1ccco1 (stereo unspecified) | 85.9%
Cc1ccc(-n2ncc3c(=O)n(-c4ccc(C)c(C)c4)c(-c4ccco4)nc32)cc1 | 31.3% (active)
CC/S(CC1CC1(Cl)Cl)=N\S(=O)(=O)c1ccc(C)cc1 (stereo unspecified) | 76.7%

From PubChem BioAssay AID598 (SRMLSC, 2007)
